Among the data in PubChem BioAssay (Tox21) are outcome, Potency and max response values, retold here.

Test [1] can be described thus: qHTS assay to identify small molecule agonists of the hypoxia (HIF-1) signaling pathway - cell viability counter screen (AID 1224844; calls by dose curve; further: nearly all actives have a fitted effect of over 50% in size). In a few lines:
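HRE-bla ME-180 cells, 2,000/well in 0.5% dialyzed FBS medium, treated 17 h at 37C with compounds. Viability read in the same wells as the bla reporter, by CellTiter-Glo luminescence after 30 min at room temperature.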
A general note: Quantitative high-throughput screening tests each substance at several concentrations.

Test [2] can be described thus: qHTS assay to identify small molecule agonists of H2AX (AID 1224845; active means well fitted activation curve with a large enough effect in the signal ratio in the repeat runs, not every such curve was filed as active; the % refers to the signal ratio). In a few lines:
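Phospho-H2AX Ser139 measured by HTRF (ex 320 nm; em 665 and 620 nm) after 24 hr antibody incubation. Compounds, 15 concentrations, 0.76% DMSO, were applied to CHO-K1 cells for 3hr at 37C before lysis.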

Test [3] in a line: qHTS assay to identify small molecule agonists of the hypoxia (HIF-1) signaling pathway (AID 1224846; active means well fitted activation curve with a large enough effect in the signal ratio in the repeat runs, not every such curve was filed as active; the % refers to the signal ratio). In a few lines: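 HRE-bla ME-180 beta-lactamase reporter cells in medium with 0.5% dialyzed FBS, pre-incubated 5 h then exposed to compounds 17 h at 37C, 5% CO2; reporter induction read with CCF4-AM FRET substrate.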
The nature of test [4]: qHTS assay to identify small molecule agonists of H2AX - cell viability counter screen (AID 1224847; calls by dose curve; further: top concentration of the series differs between compounds; nearly all actives have a fitted effect of over 30% in size). Put shortly:
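Wild-type CHO-K1 cells (10% FBS medium) were plated overnight at 37C, exposed to compounds at 15 concentrations for 3 hr at 37C (0.76% DMSO final), and viability was read as CellTiter-Glo luminescence after 30 min at room temperature.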

Test [5] in a line: qHTS RealTime-Glo MT Cell Viability Assay in HepG2 cells - 24 hour (AID 1224867). Further: nearly all actives have a fitted effect of over 50% in size. In a few lines:
(§1)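 qHTS, HepG2, 600 cells/well, RealTime-Glo (NanoLuc + prosubstrate) added with cells; 5 h preincubation; DMSO compound addition; 37 C; luminescence at 0/8/16/24/32/40 h.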

The nature of test [6]: qHTS RealTime-Glo MT Cell Viability Assay in HEK293 cells - 32 hour (AID 1224868). Further: top concentration of the series differs between compounds; nearly all actives have a fitted effect of over 50% in size. Put shortly: (§2)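 Assay medium contained NanoLuc luciferase plus cell-permeant prosubstrate, added with HEK293 cells at 600 cells/well. After 5 h at 37 C/5% CO2 compounds were added; plates stayed at 37 C for 40 h with serial luminescence reads.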
A short description of test [7]: qHTS RealTime-Glo MT Cell Viability Assay in HepG2 cells - 40 hour (AID 1224870). Further: nearly all actives have a fitted effect of over 50% in size. Put shortly: (§3)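 Real-time viability: cells seeded at 600 per well together with NanoLuc and cell-permeant prosubstrate, compounds added after 5 h incubation. Luminescence tracked at 0, 8, 16, 24, 32 and 40 h of exposure.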
A short description of test [8]: A CellTox Green Cytotoxicity Assay to monitor cytotoxicity in HEK293 cells - 40 hour (AID 1224871). Further: nearly all actives have a fitted effect of over 45% in size. Put shortly:
(§4)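 HEK293 cells, 600/well, were preincubated 5 hours and then exposed to compounds at 37 C for up to 40 hours. A cell-impermeant cyanine dye staining dead-cell DNA was read by fluorescence at 0, 8, 16, 24, 32 and 40 h time points.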

Test [9] is described as follows: qHTS RealTime-Glo MT Cell Viability Assay in HEK293 cells - 16 hour (AID 1224872). Further: nearly all actives have a fitted effect of over 50% in size. Further: potency means the concentration at half of the fitted maximal effect. Put shortly:
as §2

Test [10] is described as follows: qHTS RealTime-Glo MT Cell Viability Assay in HepG2 cells - 8 hour (AID 1224873). Further: nearly all actives have a fitted effect of over 55% in size. Put shortly:
as §3

Test [11] in a line: qHTS RealTime-Glo MT Cell Viability Assay in HEK293 cells - 40 hour (AID 1224874). Further: nearly all actives have a fitted effect of over 50% in size. Further: potency means the concentration at half of the fitted maximal effect. The conditions noted are these: RealTime-Glo luminescence; max response: hits give low values. In a few lines:
(§5)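 600 cells/well were plated with the nonlytic NanoLuc/prosubstrate reagent, pre-incubated 5 h, then given 23 nL of compound in DMSO. Incubation at 37 C for 40 h, with luminescence from viable-cell-reduced substrate read repeatedly from 0 h.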

Test [12] in a line: A CellTox Green Cytotoxicity Assay to monitor cytotoxicity in HEK293 cells - 24 hour (AID 1224875). Further: series mostly up to about 77 µM; nearly all actives have a fitted effect of over 45% in size. In a few lines: as §4
The nature of test [13]: A CellTox Green Cytotoxicity Assay to monitor cytotoxicity in HepG2 cells - 16 hour (AID 1224876). Further: nearly all actives have a fitted effect of over 45% in size. In a few lines: (§6)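 HepG2 cells, 600/well, preincubated 5 h with CellTox Green dye, then exposed to Tox21 compounds in DMSO at 37 C for up to 40 h. Dead-cell DNA fluorescence read at the indicated time point.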
Test [14] can be described thus: qHTS RealTime-Glo MT Cell Viability Assay in HepG2 cells - 32 hour (AID 1224877). Further: nearly all actives have a fitted effect of over 55% in size. In a few lines:
as §1

The nature of test [15]: A CellTox Green Cytotoxicity Assay to monitor cytotoxicity in HepG2 cells - 24 hour (AID 1224878). Further: nearly all actives have a fitted effect of over 45% in size. Put shortly:
as §6

The nature of test [16]: A CellTox Green Cytotoxicity Assay to monitor cytotoxicity in HepG2 cells - 40 hour (AID 1224879). Further: nearly all actives have a fitted effect of over 40% in size. Put shortly:
as §6

Test [17] can be described thus: qHTS RealTime-Glo MT Cell Viability Assay in HEK293 cells - 0 hour (AID 1224880). In a few lines: as §5
Test [18] can be described thus: A CellTox Green Cytotoxicity Assay to monitor cytotoxicity in HEK293 cells - 0 hour (AID 1224869). Further: nearly all actives have a fitted effect of over 50% in size. Put shortly:
as §4

A short description of test [19]: qHTS assay to identify small molecule agonists of the estrogen related receptor (ERR) signaling pathway from Tox21 library (AID 1224849; calls by dose curve; further: nearly all actives have a fitted effect of over 15% in size). Put shortly: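 ERR reporter cells (NTP line) pre-incubated 6 hours at 37 C, then exposed to compounds for 18 hours at 37 C. ONE-Glo luciferase luminescence was read after 30 minutes at room temperature.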

Values joined by “and” are separate entries in the source; they are usually repeats but may differ in a detail not shown here. Equal entries are not always repeated. A number with no mark means an inactive call. Records with an inconclusive call do not appear. Some compounds were tested as several samples or in several runs, with calls that do not always agree. Active and inactive are the calls of the source. Unless noted, the call rests on the fitted dose curve; in most records, active means well fitted curve in the direction sought with a large enough effect in the repeat runs; inconclusive means weak or mixed curves; inactive means no such curve, though single readings can be large; an effect the other way counts as inactive or inconclusive.
On the % scale 0 is the no-effect control and ±100 the full control effect.

Take `CCCCCCCC=O`: the call in [1], in [2], in test [3], in [4], in [7] and in test [13] was inactive. The result in test [14] and in test [17] was inactive. The Potency result in test [5], in [6], in test [8], in test [9], in test [10] and in test [12] was “inactive” throughout. Besides, the Potency entry in test [15] and in [16] was “inactive” throughout. For the same molecule, in test [11], the max response is 1.74% and 27%.
With `CC(C)OC(=O)COc1ccc(Cl)cc1Cl`, the result in [2], in [3], in test [4], in [18], in test [7] and in test [13] was inactive. Besides, the molecule was classed as inactive in [14] and in [17]. The Potency entry in [5], in test [8], in [9], in test [10], in [12] and in [15] was “inactive” each time. The Potency entry in test [16] was “inactive”. In [11], the max response is 8.21% and -2.23%.
As to `CN(C)c1ccc(Cc2ccc(N(C)C)cc2)cc1`, the molecule was classed as inactive in test [1], in test [2], in test [3], in [19], in test [18] and in test [7]. Besides, the molecule was called inactive in test [13], in [14] and in test [17]. For the same molecule, the Potency result in test [5], in [8], in test [10], in [12], in [15] and in [16] was “inactive” throughout. The Potency in [9] is 21.9 µM (active); in [11], 19.6 µM (active) and 24.5 µM (active).
With `CC(=O)c1ccc(O)cc1`, the result in [2], in [3], in test [4], in test [7], in [13] and in test [14] was inactive. Moreover, in test [17], the outcome was inactive. The Potency entry in test [5], in test [6], in test [8], in test [9], in test [10] and in test [12] was “inactive” each time. The Potency result in test [15] and in [16] was “inactive” in each case. The max response in [11] is 0.924% and -3%.
For `CCCCCCCCCCN`, the call in test [1], in test [2], in test [3], in test [4], in [18] and in test [7] was inactive. Besides, the molecule was classed as inactive in test [13], in test [14] and in test [17]. In addition, the Potency entry in test [5], in test [8], in test [9], in test [10], in test [12] and in test [15] was “inactive” in each case. Besides, the Potency entry in test [16] is “inactive”. In test [11], the max response was 0.163% and 1.85%.
Consider `CC(O)CC(C)(C)O` (stereo not given), for which the result in [1], in [2], in test [3], in [4], in test [18] and in [7] was inactive. Moreover, the outcome in test [13], in test [14] and in [17] was inactive. Besides, the Potency result in test [5], in test [8], in test [9], in test [10], in test [12] and in test [15] was “inactive” in each case. Also, in test [16], the Potency result was “inactive”.
Take `CCCCCCO`: the molecule was classed as inactive in test [2], in [3], in [4], in test [18], in test [7] and in [13]. Moreover, the result in test [14] and in test [17] was inactive. Besides, the Potency entry in test [5], in [8], in test [9], in [10], in test [12] and in [15] was “inactive” each time. Further, in [16], the Potency result is “inactive”.
Take `N[C@H](Cc1c[nH]c2ccccc12)C(=O)O`: the molecule was classed as inactive in test [1], in [2], in test [3], in test [4], in [7] and in test [13]. Moreover, the result in [14] and in [17] was inactive. The Potency entry in test [5], in [6], in test [8], in [9], in [10] and in [12] was “inactive” each time. Besides, the Potency result in test [15] and in [16] was “inactive” throughout.
As for `CC(C)CC(=O)CC(C)CC(C)C` (stereo not given), the result in test [2], in [3], in [4], in test [19], in test [18] and in test [7] was inactive. Besides, the molecule was classed as inactive in test [13], in test [14] and in test [17]. Also, the Potency result in test [5], in [8], in [9], in test [10], in test [12] and in [15] was “inactive” throughout. Moreover, the Potency result in [16] was “inactive”. In test [11], the Potency was 15.5 µM (active). In test [11], the max response is 0.688%.
As to `CN(C)CCOC(=O)COc1ccc(Cl)cc1`, the molecule was called inactive in test [1], in [2], in test [4], in test [19], in test [7] and in test [13]. For the same molecule, the molecule was called inactive in test [14] and in [17]. Moreover, the Potency result in test [5], in test [6], in test [8], in [9], in test [10] and in test [12] was “inactive” each time. Further, the Potency result in [15] and in [16] was “inactive” each time. Besides, the max response in test [11] was -6.44% and 0.203%.
Turning to `CC(CCO)CC(C)(C)C` (stereo not given), the outcome in test [1], in test [2], in [3], in test [4], in test [18] and in test [7] was inactive. Moreover, the molecule was classed as inactive in test [13], in test [14] and in [17]. In addition, the Potency entry in [5], in test [6], in [8], in [9], in test [10] and in test [12] was “inactive” in each case. For the same molecule, the Potency entry in [15] and in test [16] was “inactive” each time.
In the case of `CC(=O)OC1CC(C)OC(C)O1` (stereo not given), the result in [2], in [3], in [4], in [19], in [7] and in test [13] was inactive. In addition, the call in [14] and in [17] was inactive. For the same molecule, the Potency entry in test [5], in test [8], in test [9], in test [10], in test [12] and in [15] was “inactive” throughout. In addition, the Potency entry in test [16] is “inactive”.
Take `N#Cc1ccccc1`: the call in test [2], in test [3], in test [4], in test [19], in [18] and in test [7] was inactive. Moreover, the result in test [13], in test [14] and in test [17] was inactive. The Potency entry in test [5], in test [6], in [8], in test [9], in [10] and in test [12] was “inactive” each time. The Potency entry in [15] and in test [16] was “inactive” in each case. In [11], the max response was 6.77% and 3.17%.
